Key:
Details in all cases: concentration: 1 μM, replicates: in singlicate; n = 1
VEGFR2 = test system: T1, VEGFR2
T1 construct: gene KDR

VPS34 = test system: T2, VPS34
T2 construct: gene PIK3C3

VRK2 = test system: VRK2
WEE1 = test system: WEE1
WEE2 = test system: WEE2
WNK1 = test system: WNK1
WNK2 = test system: WNK2
WNK3 = test system: WNK3
WNK4 = test system: WNK4
YANK1 = test system: T3, YANK1
T3 construct: gene STK32A

YANK2 = test system: T4, YANK2
T4 construct: gene STK32B

YANK3 = test system: T5, YANK3
T5 construct: gene STK32C

YES = test system: T6, YES
T6 construct: gene YES1

YSK1 = test system: T7, YSK1
T7 construct: gene STK25

YSK4 = test system: T8, YSK4
T8 construct: gene MAP3K19

ZAK = test system: ZAK
ZAP70 = test system: ZAP70
p38-alpha = test system: T9, p38-alpha
T9 construct: gene MAPK14

p38-beta = test system: T10, p38-beta
T10 construct: gene MAPK11

p38-delta = test system: p38-delta
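Further: KINOMEscan kinase panel screen.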

Compound	%Inh (VEGFR2) [%]	%Inh (VPS34) [%]	%Inh (VRK2) [%]	%Inh (WEE1) [%]	%Inh (WEE2) [%]	%Inh (WNK1) [%]	%Inh (WNK2) [%]	%Inh (WNK3) [%]	%Inh (WNK4) [%]	%Inh (YANK1) [%]	%Inh (YANK2) [%]	%Inh (YANK3) [%]	%Inh (YES) [%]	%Inh (YSK1) [%]	%Inh (YSK4) [%]	%Inh (ZAK) [%]	%Inh (ZAP70) [%]	%Inh (p38-alpha) [%]	%Inh (p38-beta) [%]	%Inh (p38-delta) [%]
Cc1ccc(NC(=O)c2ccc(Cl)cc2)cc1-c1ccc(C(=O)Nc2ccncc2)cc1 [GSK1398467]	0	0	27	0	8	0	0	31	22	2	10	17	18	0	40	17	6	65	29	27
CC(=O)c1cccc(NC(=O)NC2CCN(c3ccnc(Nc4ccc(F)cc4)n3)C2)c1 (stereo not shown) [GSK1379710]	8	10	19	19	10	10	0	49	22	12	0	6	0	0	20	9	0	30	0	14
Cc1ccccc1-c1cc(-c2c[nH]nc2-c2ccccn2)ccn1 [GW680061]	0	0	0	8	0	14	14	24	31	0	0	13	15	3	14	0	0	85	0	28
COc1cccc(NC(=O)Nc2ccc(C)c(-c3ccc(C(=O)Nc4ccncc4)cc3)c2)c1 [GSK1398474]	6	0	0	11	4	0	0	28	0	18	0	10	12	4	24	50	0	6	0	28
Nc1nccc(-c2c(-c3ccc(F)cc3)ncn2C2CCN(Cc3ccccc3)CC2)n1 [SB-219980]	1	0	0	0	0	7	12	0	0	28	64	30	0	0	34	0	21	99.7	18	0
CNc1nc(-c2ccc3c(N)n[nH]c3c2)cc(N2C[C@@H](C(=O)NC3CCCCC3)OC[C@H]2C)n1 [GSK2375584]	17	0	43	29	3	5	25	28	41	7	2	22	14	5	15	0	0	23	0	42
Cc1ccc(NC(=O)Nc2ccccc2)cc1-c1ccc(C(=O)Nc2ccncc2)cc1 [GSK1398471]	0	0	0	26	0	0	36	0	0	9	5	0	12	21	94.6	53	0	0	0	19
Cn1cncc1-c1cc2c(Nc3ccc(OCc4ccccc4)cc3)ncnc2cn1 [GW281179]	0	0	0	2	0	7	7	25	14	0	0	15	19	4	27	43	20	0	0	52
O=c1cc(N2CCOCC2)nc2n(Cc3ccccc3F)ccn12 [GSK2297428]	0	94	0	0	0	0	0	19	0	0	0	0	0	0	33	0	0	5	0	26
Cc1cnc(N)c(/C=C/c2cncc(C(=O)NCCc3ccc(Cl)cc3Cl)c2)c1.Cl [GSK190937]	0	0	26	5	0	3	4	30	4	0	0	26	20	4	27	16	0	29	0	25
O=C1NC(=O)C(c2ccc(Cl)cc2)=C1Nc1cccc(Cl)c1 [SB-317651]	0	90.2	90.5	0	29	0	27	0	0	0	0	0	0	0	0	16	5	13	0	5

— paper PMC5540273 (PLoS ONE, 2017)
